SMILES strings stand for the structures. Hit rate of the full screen: of about 94,000 compounds, about 6,200 (6.6%) were called active. Inconclusive results (about 31%) are left out. The call rests on the fitted dose curve; in most records, active means well fitted inhibition curve with a large enough effect; inconclusive means small, poorly fitted or top-dose-only effect; inactive means flat fitted curve, though single readings scatter. The list comes from a sample in which actives are over-represented; it also holds similar structures and randomly drawn compounds. Entries that show only a call come without a potency.
Potency means the concentration at half of the fitted maximal effect.

The assay in a line: Cytotoxic Profiling in HEK 293 Cell Line of Diverse Libraries Using Quantitative High-Throughput Screening. Further: nearly all actives have a fitted effect of over 60% in size. Particulars: HEK 293 viability, ATP luminescence (CellTiter-Glo), 48-72 h; series mostly up to 115 µM. In outline:
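Cytotoxicity was scored by loss of ATP-coupled luminescence (CellTiter-Glo) in HEK 293 cells. Compound treatment ran 48 or 72 hr at 37 degree Celsius, 5% CO2, 95% humidity.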
Background: In ATP-based viability assays light output follows the ATP content of the culture.
As for `COCC(=O)N1CCN(C(=O)c2cccc(-c3ccc(OC)nn3)c2)CC1`, the Potency entry was “inactive”.
To `COc1ccccc1-c1cc(C(=O)NCc2cnn(C)c2)c2c(c1)N(C)CCO2` belongs “inactive”.
With `O=C(NC1CCN(Cc2ccc(F)c(F)c2)CC1)c1ccc2nccn2c1` the figure was 44.7 µM (active); with `COc1ccc2ccc(OCc3nc(C(=O)N4CCC(=O)NCC4C)co3)cc2c1` (stereo unspecified), 44.7 µM (active); with `COc1ccc(CN2C=C(C(=O)OCc3nc(C)no3)C(C)=NS2(=O)=O)cc1`, “inactive”.
For `O=C(NCc1cccc(Cl)c1)c1ccc2nnc(Cc3ccc(Cl)cc3)n2c1`, the Potency is 44.7 µM (active).
Regarding `COc1ccccc1N1CCN(C(=O)C2CCCN(C(=O)c3ccccc3)CCC(=O)NCC2)CC1` (stereo unspecified), the Potency entry is “inactive”.
On to `CCn1ccc(C(=O)N2C[C@@H](F)C[C@H]2C(=O)N2CCCCC2)n1`, for which the Potency entry was “inactive”.
Regarding `Cc1ccc(CN2CCOC[C@H]2c2ncc(-c3cccc(F)c3)[nH]2)cc1`, the Potency was 70.8 µM (active).
With `Cc1ccccc1C(=O)N1CCN(c2nccc(Nc3ccccc3Cl)n2)CC1` the figure was 35.5 µM (active); with `Cc1ccc(-n2nc(C(=O)N3CC[C@](C)(O)C(C)(C)C3)c(O)cc2=O)cc1`, “inactive”; with `CN(CCO)CC1(O)CCCN(Cc2ccccc2F)C1=O` (stereo unspecified), “inactive”.
As for `CCC1CN(C(=O)c2ccc(C#CC(C)(C)O)o2)CCN1C(C)C` (stereo unspecified), the Potency entry is “inactive”.
On to `Cc1nn(-c2ccccc2)c2c1C(C)N(C1CCCN(C(=O)c3ccccn3)C1)C2=O` (stereo unspecified), for which the Potency entry was “inactive”.
Take `COc1ccccc1C(=O)N1CCC2(C1)C(=NC1CCCC1)NC(=O)N2c1cccnc1` (stereo unspecified): the Potency result is “inactive”.
With `O=C1Cc2c(-c3ccc(F)cc3F)n[nH]c2CN1Cc1ccccc1F` the entry was “inactive”.
With `CN(Cc1cccnc1)C(=O)CCC[C@@H]1[C@H]2CCCN3CCC[C@@H](CN1C(=O)c1cccnc1)[C@@H]23` the entry was “inactive”; with `CC(=O)Nc1ccc2c(c1)nc1n2[C@@H](CNCc2ccncc2F)COC1`, “inactive”; with `c1cnc2nc(C3CCCCN3)[nH]c2c1` (stereo unspecified), “inactive”.
For `Cc1ncccc1C(=O)N1CCC2(CC1)CC(CO)N(C(=O)c1ccccc1)C2` (stereo unspecified), the Potency entry was “inactive”.
In the case of `COC(=O)C[C@H]1CN(C(=O)OC(C)(C)C)CCN1`, the Potency entry was “inactive”.
With `NC(=O)[C@@H](Cc1ccccc1)NC(=O)[C@@]1(O)C[C@@H](O)[C@H](O)[C@@H](NC(=O)Nc2ccc(OC(F)(F)F)cc2)C1` the entry was “inactive”.
For the compound `COc1ccc(C(=O)N2CCCC2C(=O)N2CCCC2c2nc3ccncc3[nH]2)cc1` (stereo unspecified), the Potency result was “inactive”.
Regarding `O=C(NCc1ccc2c(c1)OCO2)C1CN(C2CCCCC2)C(=O)N1` (stereo unspecified), the Potency entry was “inactive”.
Regarding `CN(CCNC(=O)C1CCCN(S(C)(=O)=O)CCC(=O)NCC1)C1CCCCC1` (stereo unspecified), the Potency entry is “inactive”.
With `COc1ccccc1N1CCN([C@@H]2[C@H](O)[C@H](CO)O[C@@H]2CNC(=O)c2ccc(F)c(Cl)c2)CC1` the entry was “inactive”.

The values above are taken from PubChem BioAssay AID1345083 (National Center for Advancing Translational Sciences (NCATS), 2018).
